# A selection: hits, their analogues and other compounds. The true share with any hit is near 1.8%.
# PHOSPHO1 block = inhibitors of human PHOSPHO1 phosphatase. Q8TCT1. recombinant PHOSPHO1, absorbance phosphatase assay. inhibition, % at 13.3 µM. hit rate 1.1% among 290,000. AID 1565; in the data active = inhibition above about 60%
# Target sequence (Q8TCT1 whole entry, looked up): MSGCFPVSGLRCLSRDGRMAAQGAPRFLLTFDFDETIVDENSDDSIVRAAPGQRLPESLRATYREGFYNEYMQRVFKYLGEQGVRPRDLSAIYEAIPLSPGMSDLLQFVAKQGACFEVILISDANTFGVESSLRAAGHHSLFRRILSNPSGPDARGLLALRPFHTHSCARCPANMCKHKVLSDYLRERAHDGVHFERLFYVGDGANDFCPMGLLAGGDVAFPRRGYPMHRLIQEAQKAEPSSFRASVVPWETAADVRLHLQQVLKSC
# UBC9 SUMO inh = blocks human SUMOylation mediated by UBC9; HTRF SUMOylation assay, SAE1/SAE2 + UBC9, in vitro; hit rate 0.36% among 290,000; inhibition, % at 35 µM; P63279; AID 2006; in the data active = inhibition above about 50%, passing the limit was not always enough
# Target sequence (P63279 whole entry, looked up): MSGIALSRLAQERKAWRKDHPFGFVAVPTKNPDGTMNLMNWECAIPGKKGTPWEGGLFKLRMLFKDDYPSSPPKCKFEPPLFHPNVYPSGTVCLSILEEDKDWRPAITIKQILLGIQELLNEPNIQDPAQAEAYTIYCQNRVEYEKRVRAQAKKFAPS
# pCIP destab = p/CIP protein destabilization; F442A p/CIP-EGFP cells, EGFP fluorescence, 16 h; decrease of EGFP signal, % at 10 µM; hit rate 0.01% among 290,000; Q05BA5; AID 1984;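 active = EGFP signal decrease of at least 30% at 10 µM or well 3 SD below plate mean, unless failing retest; inactive = the rest, including hits failing retest or dose response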
# NadD inh = blocks S. aureus nicotinate mononucleotide adenylyltransferase | hit rate 0.78% among 360,000 | inhibition, % at 20 µM | AID 602399 | purified NadD enzyme, colorimetric absorbance read-out; in the data active = inhibition above about 26%
# Active calls of the source: *; / = no result shown.
SMILES,PHOSPHO1 block,UBC9 SUMO inh,pCIP destab,NadD inh
S=c1[nH]ncn1/N=C/c1ccccc1,88.9*,-5.6,-3.0,1.6
Cc1ccc(NC(=O)c2sc3ncn(CC(=O)N4CCN(c5ccccn5)CC4)c(=O)c3c2C)cc1Cl,63.6*,17.5,-13.2,10.5
CN(C)c1ccc(NC(=O)c2ccc3nsnc3c2)cc1,74.4*,-15.6,-4.7,4.4
CCOC(=O)C1=C(C)c2ccccc2OC1(CC)C(=O)OCC (centres undefined),/,/,/,-2.5
Cc1ccc(P(=O)(c2ccc(C)cc2)[C@@H](NC(c2ccccc2)c2ccccc2)c2ccccc2)cc1,/,/,/,24.1
CN(C)c1cccc2c(S(=O)(=O)N3CCCC3)cccc12,2.8,51.3*,-16.5,-1.9
c1csc(-c2nnsc2-c2nc3ccccc3[nH]2)c1,96.2*,23.6,-23.1,-0.5
CSCCC(NC(=O)c1ccccc1Cl)C(=O)N1CCN(C(c2ccccc2)c2ccccc2)CC1 (centres undefined),-4.0,-39.5,12.7,6.0
CC1CN(C(=O)COC(=O)/C=C/c2ccccc2)CC(C)O1 (centres undefined),/,/,/,-1.0
CC(C)OCc1c(C(=O)OC/C(O)=C(\C#N)c2nc3ccccc3[nH]2)oc2ccccc12,20.6,11.0,-7.4,8.4
O=C(Nc1ccc(C(F)(F)F)cc1)c1csc(-c2ccncc2)n1,64.3*,11.8,-5.7,-4.1
O=C(Nc1ccc2nc3ccccc3nc2c1)c1ccc(Br)cc1,10.9,57.4*,3.1,-3.1
CC(C)C(NC(=O)c1ccc2c(c1)OCO2)C(=O)N/N=C\c1ccco1 (centres undefined),64.8*,-19.8,4.1,13.9
O=C(NCC1CCCO1)c1cccc(S(=O)(=O)Nc2ccccc2Cl)c1 (centres undefined),/,/,/,-4.1
c1ccc(Cc2nn3c(COc4ccccc4)nnc3s2)cc1,65.8*,-5.9,-0.9,4.0
O=C1/C(=C\c2cc(Br)cc(Br)c2O)SC(=S)N1Cc1ccccc1,2.5,58.6*,-33.3,42.1*
COc1ccc(S(=O)(=O)Nc2ccccc2Cl)cc1NC(C)=O,20.0,4.8,0.4,1.8
CC(C)C[C@@H]1COc2cccc(N3CCSCC3)c2S(=O)(=O)N1,/,/,/,2.7
Cc1ccc(S(=O)(=O)NC2=C(N3CCN(Cc4ccccc4)CC3)C(=O)c3ccccc3C2=O)cc1,59.2,8.1,-0.7,7.8
O=C(CSc1nnc(-c2ccco2)c(-c2ccco2)n1)Nc1ccccc1,63.8*,13.8,-5.2,14.6
CCOC(=O)c1c(C)[nH]c(C(=O)OCc2nc3ccsc3c(=O)[nH]2)c1C,/,/,/,0.4
Cc1cc(C)nc(NS(=O)(=O)c2ccc(NC(=O)CSc3ncn[nH]3)cc2)n1,61.8*,8.9,-9.1,-6.4
CC(=O)Nc1ccc2nc3ccccc3nc2c1,-113.1,92.4*,-5.5,3.8
Oc1ccc(CNc2ccc(F)cc2)c2cccnc12,95.2*,-13.5,2.9,9.6
COc1ccc(CCN2CC(C(=O)OCC(=O)NC(C)c3cccc(Cl)c3)CC2=O)cc1OC (centres undefined),/,/,/,2.6
SMILES,PHOSPHO1 block,UBC9 SUMO inh,pCIP destab,NadD inh
COc1ccc(CCn2c(N)c(C(=O)NCc3ccco3)c3nc4ccccc4nc32)cc1,7.1,100.1*,1.4,11.4
O=C(NC1(O)C(=O)c2ccccc2C1=O)c1c(Cl)cccc1Cl,52.9,95.0*,-3.8,-7.0
Cc1[nH][nH]c(=O)c1C(c1ccc(-c2cccc(C(=O)O)c2)o1)c1c(C)[nH][nH]c1=O,32.8,88.5*,-2.9,2.4
COc1ccc([C@H]2CN(Cc3ccccc3)C(=O)[C@@H]2CC(=O)Nc2ccccc2)cc1,/,/,/,-0.9
O=C(Nc1nc(-c2ccco2)cs1)c1ccccc1,88.5*,21.1,-9.6,10.0
CCCc1nn2c(=O)cc(COc3ccc(NC(=O)c4ccco4)cc3)nc2s1,63.6*,12.0,-2.4,1.6
CCOc1ccc(C(=S)NC2CCCCC2)cc1OC,80.8*,17.5,-8.4,-4.4
Cc1nc(NCc2ccco2)c2c3c(sc2n1)CCC3,40.8,28.2,-12.1,-0.7
O=C(C[C@H]1C[C@H](C(=O)N2CCCCC2)[C@@]2(CCc3ccccc3)c3[nH]c4cc(-c5ccco5)ccc4c3CCN2C1=O)NCc1ccco1,/,/,/,51.2*
O=C(COC(=O)CCN1C(=O)/C(=C\C=C\c2ccccc2)SC1=S)Nc1cc(F)ccc1F,22.6,48.4,2.7,35.3*
Cc1ccccc1Nc1nc(N)nc(COC(=O)c2ccc3c(c2)OCCO3)n1,/,/,/,2.4
CC(C)c1ccc(-n2nnnc2SCC(=O)NC2CC2)cc1,/,/,/,-0.1
CCn1c(COc2c(C)cccc2C)nnc1SCC(=O)N1CCN(c2ccccc2)CC1,33.0,24.6,-6.5,-17.0
O=CNc1ccc2c3c(cccc13)-c1ccccc1-2,/,/,/,-7.5
CN(C)c1cccc2c(S(=O)(=O)N3CCOCC3)cccc12,-13.2,31.0,-12.2,0.4
Cc1nc2ccccc2c(=O)n1/N=C/c1ccccc1O,19.7,12.7,4.9,-0.8
O=C(Nc1nnc(-c2ccco2)o1)C1CCCCC1,4.3,3.6,-11.2,4.9
COC(=O)c1ccc(CSc2nc3scc(-c4cccs4)c3c(=O)[nH]2)o1,71.5*,29.0,-8.5,34.1*
CC(=O)Nc1ccc(NC(=O)CSc2nnc(NC(=O)c3ccccc3F)s2)cc1,/,/,/,-3.6
O=C(C#Cc1ccccc1)c1ccco1,16.0,19.6,-42.2,-11.0
COc1ccc([N+](=O)[O-])cc1C1NN=C(c2ccccc2O)S1 (centres undefined),48.9,31.4,-7.1,34.8*
Oc1ccc(C=Nc2cccc3ncccc23)c(O)c1,-3.2,92.5,-3.7,5.8
Cn1c(=O)c(C(=O)COC(=O)c2cc(-c3ccco3)nc3ccccc23)c(N)n(Cc2ccccc2)c1=O,-11.2,14.8,-3.6,/
COc1ccc(OC)c(C2=NOC(C(=O)Nc3cc(C)on3)C2)c1 (centres undefined),23.9,21.6,3.7,-2.1
COc1cc(-c2nn3c(COc4ccccc4)nnc3s2)cc(OC)c1OC,73.8*,14.0,-7.8,-3.3
SMILES,PHOSPHO1 block,UBC9 SUMO inh,pCIP destab,NadD inh
CCOc1ccc(Nc2nc(Cc3nnc(SCC(=O)NCC4CCCO4)n3C)cs2)cc1 (centres undefined),61.5*,22.0,-10.3,2.7
COc1ccc(CCN2C(=O)NC(NS(=O)(=O)c3ccc(NC(C)=O)cc3)(C(F)(F)F)C2=O)cc1OC (centres undefined),64.3*,-6.6,-4.3,-0.8
O=S(=O)(NCC(c1cccnc1)N1CCN(Cc2ccccc2)CC1)c1cc(F)ccc1F (centres undefined),70.6*,10.3,-7.1,-2.3
Cc1nc2cc(-c3ccsc3-n3c(C)ccc3C)[nH]n2c(=O)c1Cl,49.4,40.6,-5.4,16.2
O=C(Nc1nc(-c2ccco2)c(-c2ccco2)s1)C1CC(=O)N(c2ccc3c(c2)OCCO3)C1 (centres undefined),7.0,82.9*,-24.1,71.6*
COc1ccc(C(C(=O)NC2CCCC2)N(C(=O)Cc2cccs2)C2CC2)cc1OC (centres undefined),27.5,-11.8,5.5,-3.3
O=C(O)CCCN1C(=O)/C(=C/c2ccc(-c3nc4ccccc4s3)o2)SC1=S,69.3*,4.3,8.2,11.0
O=C(Nc1ccc(S(=O)(=O)N2CCOCC2)cc1)c1ccc([N+](=O)[O-])cc1Cl,9.2,-6.1,-4.9,5.2
CCc1ccc(C(=O)/C=C/c2ccc([N+](=O)[O-])o2)cc1,9.4,30.3,-9.2,26.0
CCCCCCCCCCCCCCCC[N+](C)(C)CCN(Cc1ccc(OC)cc1)c1ncccn1,/,/,/,74.6*

# Screening data: PubChem, Sanford-Burnham Center for Chemical Genomics
